Some test systems named below: DU-145 prostate; K-562 leukemia; MALME-3M melanoma; MDA-MB-231 breast; RXF 393 renal; SF-268 CNS; SF-295 CNS; SF-539 CNS; UACC-257 melanoma; M14 melanoma; HCT-15 colon; HT29 colon; SNB-75 CNS; SNB-19 CNS; U251 CNS; PC-3 prostate; SK-MEL-5 melanoma; UACC-62 melanoma; LOX IMVI melanoma; SK-MEL-28 melanoma.
Common to all, as to assay: NCI-60 one-dose screen, 48 h (100 = growth as untreated, 0 = no growth, -100 = all killed)
Conditions in all cases: 10 µM unless noted

Each structure is given as a SMILES string. Compounds without any hit were thinned out: in the full panel of roughly 83,000, 20% have a hit.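 Percent growth is the endpoint: 0 to 100 indicates growth inhibition (40 means 60% inhibition), 0 means no net growth, and negative values indicate cell death.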 A number with no mark means an inactive call. The source made the active and inactive calls. Rule for the calls: active = growth percent below 10; inactive = the rest.

For `COc1nc2ccccc2cc1-c1nc2c(cnn2-c2ccc(Br)cc2)c(=O)[nH]1`, the growth was 24.5% in the experiment with DU-145 prostate; 16.3% in the experiment with K-562 leukemia; 52.6% in the experiment on MALME-3M melanoma; 66.9% in the experiment with MDA-MB-231 breast; -7.26% (active) in the experiment with RXF 393 renal; 41.3% in the experiment on SF-268 CNS. Further, the growth in the experiment with SF-295 CNS was 16.9%; with SF-539 CNS, -31.7% (active); in the experiment with UACC-257 melanoma, 46.9%; in the experiment with M14 melanoma, -7.56% (active); in the experiment on HCT-15 colon, 24%; in the experiment with HT29 colon, 8.03% (active). Also, the growth is -12.9% (active) with SNB-75 CNS; 21.5% in the experiment on SNB-19 CNS; 15.7% with U251 CNS; 13.6% in the experiment on PC-3 prostate; 5.23% (active) in the experiment with SK-MEL-5 melanoma; 24.9% with UACC-62 melanoma. Further, the growth in the experiment with LOX IMVI melanoma is 31.7%; in the experiment on SK-MEL-28 melanoma it was 43.4%.

As to `Cc1cccc2c3c(sc12)C(c1ccc(Cl)cc1)C(C#N)=C(N)O3` (stereo not given), the growth in the experiment on DU-145 prostate is 17.6%; in the experiment with K-562 leukemia, 5.28% (active); in the experiment on MALME-3M melanoma, 61.9%; in the experiment with MDA-MB-231 breast, 26.1%; in the experiment with RXF 393 renal, -7.02% (active); with SF-268 CNS, 44.8%. Also, the growth was 1.66% (active) in the experiment on SF-295 CNS; -14.5% (active) in the experiment with SF-539 CNS; 69.5% with UACC-257 melanoma; 9.67% (active) in the experiment with M14 melanoma; 10.3% in the experiment on HCT-15 colon; 6.24% (active) with HT29 colon. Further, the growth with SNB-75 CNS is 4.24% (active); in the experiment with SNB-19 CNS, 27.6%; in the experiment with U251 CNS, 27.2%; in the experiment with PC-3 prostate, 16.2%; in the experiment on SK-MEL-5 melanoma it was 27.1%; in the experiment with UACC-62 melanoma, 17.6%. For the same compound, the results for the growth in the experiment with LOX IMVI melanoma and in the experiment on SK-MEL-28 melanoma were 18.4% and 58.6%, respectively.

With `Cc1cc2[nH]c(=O)c3c4ncccc4cn3c2cc1C`, the growth in the experiment with DU-145 prostate is 35.6%; with K-562 leukemia, 3.34% (active); with MALME-3M melanoma it was 70.1%; with MDA-MB-231 breast, 28.8%; in the experiment on RXF 393 renal it was 18.1%; with SF-268 CNS, 41.7%. Also, the growth in the experiment with SF-295 CNS is -14.7% (active); with SF-539 CNS, 26.7%; in the experiment on UACC-257 melanoma it was 108%; in the experiment on M14 melanoma it was 67.3%; in the experiment with HCT-15 colon it was 5.25% (active); in the experiment with HT29 colon, -23.7% (active). The growth with SNB-75 CNS was 99.4%; in the experiment on SNB-19 CNS, 50.2%; in the experiment with U251 CNS it was 24.1%; with PC-3 prostate, 57.1%; in the experiment on SK-MEL-5 melanoma it was 70%; with UACC-62 melanoma it was -8.94% (active). Besides, the growth is -83.3% (active) with LOX IMVI melanoma and 95.1% in the experiment on SK-MEL-28 melanoma.

For the compound `Cc1onc2c(-c3ccccc3)n[nH]c(=O)c12`, the growth was 110% in the experiment on DU-145 prostate; 69.8% in the experiment on K-562 leukemia; 81.5% in the experiment with MALME-3M melanoma; 100% in the experiment with MDA-MB-231 breast; 122% with RXF 393 renal; 121% in the experiment on SF-268 CNS. Moreover, the growth with SF-295 CNS is 97.1%; with SF-539 CNS, 93.8%; with UACC-257 melanoma, 122%; in the experiment with M14 melanoma, 105%; in the experiment on HCT-15 colon, 104%; in the experiment with HT29 colon it was 90.4%. The growth was 83% in the experiment on SNB-75 CNS; 90.3% in the experiment with SNB-19 CNS; 97.6% in the experiment with U251 CNS; 90.5% with PC-3 prostate; 105% in the experiment with SK-MEL-5 melanoma; 95.3% in the experiment with UACC-62 melanoma. For the same compound, the growth with LOX IMVI melanoma was 104%; in the experiment with SK-MEL-28 melanoma, 108%.

In the case of `Cc1nc(/N=C(\N)NC(=O)Nc2ccccc2Cl)sc1C`, the growth in the experiment on DU-145 prostate is 13.2%; in the experiment with K-562 leukemia it was 13.1%; in the experiment with MALME-3M melanoma, 53.1%; in the experiment on MDA-MB-231 breast, 50.5%; in the experiment with RXF 393 renal, 4.01% (active); with SF-268 CNS, 60.6%. Besides, the growth in the experiment with SF-295 CNS is 12.6%; in the experiment on SF-539 CNS, 0.177% (active); with UACC-257 melanoma it was 69.5%; with M14 melanoma, 24%; with HCT-15 colon, 30.1%; in the experiment with HT29 colon, 18%. Also, the growth is -29.2% (active) in the experiment with SNB-75 CNS; 44.2% in the experiment on SNB-19 CNS; 29.2% in the experiment with U251 CNS; 33.1% in the experiment with PC-3 prostate; 32.6% in the experiment on SK-MEL-5 melanoma; 45.7% in the experiment with UACC-62 melanoma. Moreover, the growth in the experiment with LOX IMVI melanoma is 43.3%; in the experiment on SK-MEL-28 melanoma, 63.2%.

`O=C(/C=C/c1ccc([N+](=O)[O-])o1)NNC(=O)c1cc2ccccc2cc1O`: the growth is 11.7% in the experiment with DU-145 prostate; 3.48% (active) with K-562 leukemia; -36.3% (active) in the experiment with MALME-3M melanoma; 21% with MDA-MB-231 breast; -20.8% (active) in the experiment on RXF 393 renal; -3.99% (active) with SF-268 CNS. Besides, the growth in the experiment on SF-295 CNS was 54.8%; in the experiment with SF-539 CNS, -22.6% (active); with UACC-257 melanoma, -16.5% (active); in the experiment with M14 melanoma, -93.3% (active); with HCT-15 colon it was -62.7% (active); in the experiment with HT29 colon it was 7.4% (active). The growth was 45.7% in the experiment on SNB-75 CNS; 33.5% in the experiment on SNB-19 CNS; 17.5% in the experiment with U251 CNS; 38.4% in the experiment with PC-3 prostate; -86.9% (active) with SK-MEL-5 melanoma; -99.1% (active) with UACC-62 melanoma. For the same compound, the growth in the experiment with LOX IMVI melanoma was -10.5% (active); in the experiment with SK-MEL-28 melanoma, -46.1% (active).

Turning to `C(=N/Nc1ncnc2nc[nH]c12)/c1ccccn1`, the growth in the experiment on DU-145 prostate is 32.1%; with K-562 leukemia it was 24.8%; in the experiment on MALME-3M melanoma, 46.4%; with MDA-MB-231 breast, 53.7%; with RXF 393 renal, 66.8%; with SF-268 CNS it was 26.6%. Besides, the growth is 20.1% in the experiment on SF-295 CNS; 20.6% in the experiment on SF-539 CNS; 51.5% with UACC-257 melanoma; 14.2% in the experiment on M14 melanoma; 35.4% in the experiment with HCT-15 colon; 58.8% with HT29 colon. The growth was 75.5% in the experiment on SNB-75 CNS; 53.8% in the experiment on SNB-19 CNS; 32.6% in the experiment on U251 CNS; 31% in the experiment with PC-3 prostate; 16.9% in the experiment with SK-MEL-5 melanoma; 27% with UACC-62 melanoma. Moreover, the growth in the experiment with LOX IMVI melanoma is 19.1%; in the experiment with SK-MEL-28 melanoma, 49.1%.

`CC1CN(C2CCCCC2)C(=S)N(c2ccccc2)C1=O` (stereo not given): the growth in the experiment with DU-145 prostate is 115%; in the experiment with K-562 leukemia, 117%; in the experiment with MALME-3M melanoma, 119%; with MDA-MB-231 breast it was 115%; with RXF 393 renal, 123%; with SF-268 CNS, 102%. The growth in the experiment on SF-295 CNS was 103%; in the experiment with SF-539 CNS, 103%; in the experiment with UACC-257 melanoma, 109%; in the experiment on M14 melanoma it was 108%; in the experiment with HCT-15 colon, 103%; with HT29 colon, 111%. The growth was 92.1% in the experiment on SNB-75 CNS; 101% in the experiment with SNB-19 CNS; 105% in the experiment on U251 CNS; 90.1% with PC-3 prostate; 104% in the experiment with SK-MEL-5 melanoma; 105% with UACC-62 melanoma. For the same compound, the growth in the experiment on LOX IMVI melanoma is 105%; in the experiment with SK-MEL-28 melanoma it was 114%.

(Values after PubChem BioAssay (NCI).)
